Among the data in PubChem BioAssay AID651629 (Sanford-Burnham Center for Chemical Genomics, 2012) are inhibition values, retold here.

Structures are written as SMILES. This is one part of the list. Unmarked numbers belong to inactive results. The source made the active and inactive calls.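 How the source made its calls: active means mean inhibition across replicates of 40% or more; inactive means mean inhibition below 40%.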

As a reminder, the inhibition is the relative decrease from the control value, in per cent.

A short description of the experiment: triacylglycerol accumulation inhibitors, retest, confirmation, cell-based, single concentration, Nile Red fluorescence, H9c2 (AID 651629).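 Further: plate controls were DMSO only wells for no effect and Triacsin C treated wells for full effect.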 The note with it: H9c2 lipid accumulation, at 12.5 µM, active compounds read high, cells loaded with 200 µM oleic acid.
Consider `COC(=O)c1ccc(-c2c(-c3ccccc3)ncc3cc(OC)c(OC)cc23)cc1`, for which the inhibition was 13.2%.

Consider `Cc1ccc(-c2nc3ccccc3[nH]2)cc1NC(=O)c1sc2ccccc2c1Cl`, for which the inhibition was 35.7%.

`CC(=O)c1ccc(Oc2cc(C)nc(-n3nc(C)cc3C)n2)cc1`: the inhibition is 63.2% (active).

For the molecule `O=C(Nc1ccc(-c2csc(Nc3cccc(C(F)(F)F)c3)n2)cc1)c1cccc(C(F)(F)F)c1`, the inhibition is 66% (active).

Take `CC(C)C(=O)N1CCC2(CC1)Oc1ccc(F)cc1C(=O)C21CC(c2ccccc2)=NO1` (stereo not given): the inhibition was -2.17%.

Consider `COc1ccccc1NC1=NC(c2ccc(Cl)cc2)N=C(N)N1` (stereo not given), for which the inhibition is 74.9% (active).

Regarding `CC1(C(=O)NCc2ccco2)Cc2c(-c3ccc4c(c3)OCO4)ccnc2O1` (stereo not given), the inhibition was 61.9% (active).

Consider `CN(C)CC(O)COc1ccc(C(C)(C)c2ccc(OCC(O)CN(C)C)cc2)cc1` (stereo not given), for which the inhibition is 20.9%.

Regarding `CCCCN1C(=O)/C(=C/C=C2/C=Cc3ccccc3N2CC)SC1=S`, the inhibition is 127% (active).

On to `COC(C[C@H](O)CC(=O)COCc1ccccc1)OC`, for which the inhibition is -3.23%.

For `CCOCCC(=O)Nc1ccc2c(c1)c(=O)n(C)n2-c1ccc2ccccc2c1`, the inhibition is 47.5% (active).

For the molecule `CN(C)CCNC(=O)c1cccc(-c2cnc3c(NC=O)cc(-c4cccc(C(F)(F)F)c4)cn23)c1`, the inhibition is 50.4% (active).

As for `CN(/N=C/c1ccccc1)C(=S)c1ccccc1`, the inhibition was 12.5%.

On to `C=CCNC(=S)N/N=C/c1ccc(C)s1`, for which the inhibition is 24.3%.

Take `Cc1ccc(/C=N/NC(=S)Nc2cccc(S(=O)(=O)N(C)C)c2)o1`: the inhibition is 20.8%.

Consider `C=CCn1c(SCc2c(C)noc2C)nc2sc3c(c2c1=O)CCC(C)C3` (stereo not given), for which the inhibition is 49.4% (active).

On to `C/C(=N\Nc1ccc(Cl)nn1)c1ccccc1O`, for which the inhibition is 66.4% (active).

On to `COC(=O)c1ccc(NCc2cc(O)ccc2O)cc1`, for which the inhibition was 29.9%.

As to `COc1ccc(-c2cc(NC=O)c3ncc(-c4cc(OC)c(OC)c(OC)c4)n3c2)c(OC)c1`, the inhibition was 79.3% (active).

For `CC(=O)c1cccc(-c2ccc(CN3C(CC(C)C)C(=O)N(Cc4cn(CC5CCCCC5)nn4)CCS3(=O)=O)cc2)c1` (stereo not given), the inhibition was 47% (active).

Consider `CCCOC(=O)c1[nH]c2c(c1C)C(=O)CC(c1cccs1)C2` (stereo not given), for which the inhibition is 35.2%.

For `CN(C)C(=S)N=c1ssc(=S)n1Cc1ccco1`, the inhibition was 62.1% (active).

For `CCCC(=O)Nc1nc2ccc(NC(=O)c3c(F)c(F)c(OC)c(F)c3F)cc2s1`, the inhibition is 69% (active).

With `CC1(c2ccccc2)CC(C)(C)N(C(=O)c2cc([N+](=O)[O-])cc([N+](=O)[O-])c2)c2ccccc21` (stereo not given), the inhibition was 62.2% (active).

As to `Oc1cccc2cc(-c3ccncc3)cnc12`, the inhibition is 71.1% (active).
